Test results from PubChem BioAssay (NCI).
Compounds without any hit were thinned out: in the full panel of roughly 79,000, 15% have a hit. Calls of active or inactive are those of the source. Rule as the data show it: active = growth inhibition above about 70%; inactive = the rest.

Tests used:
[1] = NCI Yeast Anticancer Drug Screen. Data for the rad50 strain (AID 155);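 also: 0% = growth of vehicle-only cultures of the same strain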; conditions: S. cerevisiae rad50 strain growth inhibition; at 50.0 µM; active compounds read high
In short: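 Genetically altered yeast (DNA repair pathway); compound treatment; growth inhibition vs vehicle ctrl.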

[2] = NCI Yeast Anticancer Drug Screen. Data for the mec2-1 strain (AID 157); conditions: S. cerevisiae mec2-1 strain, at 50.0 µM, active compounds read high
In short: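 Strain: mec2-1 (DNA repair/cell cycle alteration). Compound exposure, then growth measured; inhibition expressed relative to vehicle.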

[3] = NCI Yeast Anticancer Drug Screen. Data for the sgs1 mgt1 strain (AID 161);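 also: 0% = growth of cultures given vehicle only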; conditions: S. cerevisiae sgs1 mgt1 strain, at 50.0 µM, active compounds read high
In short: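 Mutant yeast exposed to compound; growth scored against vehicle-only wells.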

[4] = NCI Yeast Anticancer Drug Screen. Data for the cln2 rad14 strain (AID 165);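 also: 0% = growth equal to vehicle treated cultures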; conditions: S. cerevisiae cln2 rad14 strain, at 50.0 µM, active compounds read high
In short: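 Compounds are applied to the cln2 rad14 yeast strain, and growth is then compared with that of vehicle-treated cultures to give inhibition.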

[5] = NCI Yeast Anticancer Drug Screen. Data for the bub3 strain (AID 167); conditions: S. cerevisiae bub3 mutant strain, at 50.0 µM, active compounds read high
In short: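 Yeast carrying a defined mutation is treated with each compound, and growth is compared with that of vehicle-exposed cells to give inhibition.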

[6] = NCI Yeast Anticancer Drug Screen. Data for the mlh1 rad18 strain (AID 175); conditions: S. cerevisiae mlh1 rad18 strain growth inhibition; at 50.0 µM; active compounds read high
In short: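 Read-out is yeast growth inhibition, calculated against vehicle-only controls. The compound was applied to a strain engineered with DNA damage repair alterations.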

Measured: growth inhibition

C(#Cc1c2ccccc2c(C#Cc2ccccc2)c2c(-c3ccccc3)cccc12)c1ccccc1
inactive: [1] -11.1% | [2] 13.1% | [3] -3.5% | [4] 4.05% | [5] 45.6% | [6] 24.5%

CC(=O)Oc1cc(OC(C)=O)c2c(c1)OC(c1ccc(OC(C)=O)c(OC(C)=O)c1)CC2=O (stereo unspecified)
inactive: [1] 21.4% | [2] 3.8% | [3] 18.3% | [4] 3.95% | [5] 3.85% | [6] 28%

CCC(C(=O)O)C(C)(C)O (stereo unspecified)
inactive: [1] -10.8% | [2] -11.1% | [3] -7.95% | [4] 7.05% | [5] -0.85% | [6] -15.3%

CCOC(=O)CCC(NC(=O)c1ccc(Nc2nc3ccccc3nc2C(=O)OCC)cc1)C(=O)OCC (stereo unspecified)
inactive: [1] 11.8% | [2] 2.55% | [3] 9.1% | [4] 15.4% | [5] 25.8% | [6] 19.1%

Cc1[nH]nc(C(=O)O)c1N
inactive: [1] -18.2% | [2] -20.6% | [3] -14.6% | [4] -16.1% | [5] -13.4% | [6] -7.2%

CCOC(=O)C1CCCC1S(=O)(=O)c1ccc(C)cc1 (stereo unspecified)
inactive: [1] -20% | [2] -15.3% | [3] -27.4% | [4] 21.9% | [5] 1.75% | [6] -3.5%

O=C1CCCC1CC(CN1CCOCC1)Sc1nnnn1-c1ccccc1 (stereo unspecified)
inactive: [1] 6.55% | [2] -3.5% | [3] 17.1% | [4] -16.6% | [5] 25.2% | [6] -45.8%

CC(=O)NC(CCCc1ccccc1)C(=O)O (stereo unspecified)
inactive: [1] 7.65% | [2] 9% | [3] -17.1% | [4] -23.1% | [5] 2.45% | [6] -18.9%

O=S(CCCl)c1ccccc1 (stereo unspecified)
inactive: [1] -8.3% | [2] -13.2% | [3] 3.35% | [4] 10.4% | [5] -7.05% | [6] 4.9%

C=CS(=O)(=O)CCCCCCCCCCCCCCCCCC
inactive: [1] -2.35% | [2] 10.7% | [3] -18.4% | [4] -12.8% | [5] 5.3% | [6] 8.9%

COc1cc(C2C(C(=O)Nc3ccccc3C)=C(C)NC(C)=C2C(=O)Nc2ccccc2C)ccc1O
inactive: [1] -27.1% | [2] -8.45% | [3] -16.6% | [4] -3.15% | [5] -10.8% | [6] -9.95%

CC(C)(O)c1cc(F)ccc1N
inactive: [1] -0.75% | [2] 11.3% | [3] -1.3% | [4] 15.3% | [5] 29.6% | [6] 8.3%

CCCCN(C)CCNc1cc(C)nc(Nc2nc3ccc(Cl)cc3[nH]2)n1
active: [1] 90% | [2] 96.2% | [3] 74.9% | [4] 96.6% | [5] 97.9% | [6] 96.2%

CN(C)Cc1ccccc1C=C(c1ccccc1)c1ccccc1
inactive: [1] 3.05% | [2] 0.65% | [3] -6.2% | [4] -37.9% | [5] 0.55% | [6] -9.8%

O=C(CCCCCCCCC(=O)NC1CCCCC1)NC1CCCCC1
inactive: [1] -13.2% | [2] -26.5% | [3] -21.6% | [4] -20.8% | [5] -19% | [6] -5.4%

N#Cc1ccc(Sc2ccccc2)cc1C#N
inactive: [1] 12.8% | [2] -8.7% | [3] 24.4% | [4] 10.2% | [5] 24.9% | [6] 0.6%

NCCCc1ccc2oc3ccccc3c2c1
inactive: [1] 23.8% | [2] -14.2% | [3] 13.9% | [4] 15.5% | [5] -22.3% | [6] 24.4%

COc1ccc(NC(=O)COc2ccc(Cl)cc2Cl)cc1
inactive: [1] 22.9% | [2] 26.8% | [3] 31.4% | [4] 36% | [5] 33% | [6] 19.6%

Cc1csc2nc(-c3ccncc3)cn12
inactive: [1] 10.7% | [2] 10.1% | [3] -14% | [4] 1.4% | [5] 37.1% | [6] 23.1%

CCCCCCCCCCCCCCCCCCc1c(C)cc(C)cc1C
inactive: [1] 3.7% | [2] 23.2% | [3] 3.7% | [4] 33.3% | [5] 3.55% | [6] 4.3%

Cn1c(=O)c(N=Nc2c(=O)n(C)c(=O)n3c2[nH]c2ccccc23)c2[nH]c3ccccc3n2c1=O
inactive: [1] -2.1% | [2] 17.1% | [3] 7.4% | [4] -27.4% | [5] -10.7% | [6] 12.2%

O=C(NC(COC(=O)c1ccccc1)COC(=O)c1ccccc1)c1ccccc1
inactive: [1] 29.5% | [2] 7.85% | [3] 12.8% | [4] 12.8% | [5] -1.1% | [6] 9.95%

CNc1nc2c(s1)c1c(O)c3c(O)c(C)c4c(c32)C(=O)C(C)(O/C=C/C(OC)C(C)C(OC(C)=O)C(C)C(O)C(C)C(O)C(C)/C=C/C=C(/C)C(=O)N1)O4 (stereo unspecified)
inactive: [1] 14.1% | [2] 13.8% | [3] 9.1% | [4] 9.7% | [5] 21.2% | [6] 20.5%

CC1C2c3ccccc3C(c3ccccc32)C1CN1C(CCO)COC1c1ccccc1 (stereo unspecified)
inactive: [1] 4.05% | [2] 8.9% | [3] -3.25% | [4] -1.75% | [5] 1.4% | [6] 7.6%

CC[N+](C)(CC)CCNc1cc2c(c3c(=O)c4ccccc4sc13)CCCC2
active: [1] 99.2% | [2] 99.7% | [3] 99.1% | [4] 99.2% | [5] 99% | [6] 99%

COc1cccc(C2CC(C)(O)Oc3cc4c(cc32)OCO4)c1O (stereo unspecified)
inactive: [1] 9.15% | [2] -8.25% | [3] -9.45% | [4] 12.1% | [5] 23.3% | [6] 6.65%

CS(C)=O.[Cl-].[Cl-].[NH-]CC(O)C[N-]CC(O)CN.[Pt+4] (stereo unspecified)
inactive: [1] -9.2% | [2] -19.7% | [3] -20.4% | [4] -9.65% | [5] -3.5% | [6] 9.55%

CCN(CC)CC(C)=O
inactive: [1] -31% | [2] -58.3% | [3] -82.5% | [4] 14.8% | [5] -11.9% | [6] -6.1%

CCOC(=O)N1CC(C)N(C(=O)OCC)CC1C (stereo unspecified)
inactive: [1] -3.9% | [2] -7.1% | [3] 6.7% | [4] -15.8% | [5] 33.8% | [6] 8.5%

c1ccc(C(c2cccc3c2ccc2ccccc23)C(c2ccccc2)c2cccc3c2ccc2ccccc23)cc1 (stereo unspecified)
inactive: [1] 4.75% | [2] -9.6% | [3] -33.3% | [4] -19.6% | [5] -22.4% | [6] -12.7%

Cc1ccc(C)n1-n1c(-c2ccccc2)n[nH]c1=O
inactive: [1] -19.8% | [2] -20.9% | [3] -2.7% | [4] -3.4% | [5] -27.7% | [6] -12.3%

CCOC(=O)C1=C(C)NC(=O)NC1c1cccc(OC)c1O (stereo unspecified)
inactive: [1] 11% | [2] 0.15% | [3] 16.7% | [4] 9.7% | [5] 30.8% | [6] 18.1%

CCCCCCCCCCCCCCCCCC(=O)NCC[N+](C)(C)C
active: [1] 99% | [2] 99.5% | [3] 99.4% | [4] 98.8% | [5] 98.8% | [6] 99.2%

CC(=O)Nc1cc(-c2ccccc2)cc(-c2ccccc2)c1
inactive: [1] 11.6% | [2] 0.4% | [3] -2.55% | [4] 1.5% | [5] 10.7% | [6] 22.4%

CN(C(=O)c1ccccc1)C1CCCC(=O)CC1 (stereo unspecified)
inactive: [1] -2.35% | [2] -10% | [3] 8.25% | [4] 9.95% | [5] -13.6% | [6] -65%

CC(C)CCC(C)(C)O
inactive: [1] 45.9% | [2] 1.8% | [3] 16.1% | [4] -20.7% | [5] 9.95% | [6] 34.2%

O=C(O)CCc1ccncc1
inactive: [1] 2.25% | [2] 9% | [3] 12.8% | [4] -1.7% | [5] 7.1% | [6] -0.95%

Cc1ccc(NC(=O)Oc2ccc(Br)cc2Br)c(Cl)c1
inactive: [1] 21.1% | [2] 17.9% | [3] 16.7% | [4] -0.25% | [5] -6.3% | [6] 41.6%

O=C(COc1ccc(Cl)c(Cl)c1)NCc1ccc(Cl)cc1
inactive: [1] 7.35% | [2] 13.2% | [3] 0.1% | [4] 5.3% | [5] 29.3% | [6] 49.5%

CC(C)Cc1ncnc2n[nH]nc12
inactive: [1] 1.65% | [2] 8.5% | [3] 35.5% | [4] 35.4% | [5] 20.4% | [6] 17.8%

CC1(C)CC(C)(C)c2c1oc(=O)c1c3c(oc(=O)c21)C(C)(C)CC3(C)C
inactive: [1] 15.7% | [2] -9.1% | [3] 12.8% | [4] 35.5% | [5] 26.2% | [6] -9.85%
